Measured values published in PubChem BioAssay AID1053197 (The Scripps Research Institute Molecular Screening Center, 2014).
Screen size: about 370,000 compounds; about 2,600 (0.7%) were called active. Shown is part of a subset that was picked to be rich in actives. Unmarked numbers belong to inactive results.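 The calls were made as follows: active = inhibition above a cutoff: mean of compounds within the control limits plus 3 SD of those (cut at about 17% in these data); inactive = the rest.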

molecular target: Sialate O-acetylesterase (Homo sapiens) (UniProt Q9HAT2); assay: blockers of sialate O-acetylesterase activity-probe labeling – biochemical, fluorescence polarization, FP-Rh probe, 1536-well HTS, primary screen (AID 1053197); conditions: SIAE FP-Rh probe binding, at 9.66 µM, active compounds read high;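 also: 0% = plate median of compound wells and 100% = probe without SIAE protein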
Sequence (Q9HAT2 whole entry, looked up): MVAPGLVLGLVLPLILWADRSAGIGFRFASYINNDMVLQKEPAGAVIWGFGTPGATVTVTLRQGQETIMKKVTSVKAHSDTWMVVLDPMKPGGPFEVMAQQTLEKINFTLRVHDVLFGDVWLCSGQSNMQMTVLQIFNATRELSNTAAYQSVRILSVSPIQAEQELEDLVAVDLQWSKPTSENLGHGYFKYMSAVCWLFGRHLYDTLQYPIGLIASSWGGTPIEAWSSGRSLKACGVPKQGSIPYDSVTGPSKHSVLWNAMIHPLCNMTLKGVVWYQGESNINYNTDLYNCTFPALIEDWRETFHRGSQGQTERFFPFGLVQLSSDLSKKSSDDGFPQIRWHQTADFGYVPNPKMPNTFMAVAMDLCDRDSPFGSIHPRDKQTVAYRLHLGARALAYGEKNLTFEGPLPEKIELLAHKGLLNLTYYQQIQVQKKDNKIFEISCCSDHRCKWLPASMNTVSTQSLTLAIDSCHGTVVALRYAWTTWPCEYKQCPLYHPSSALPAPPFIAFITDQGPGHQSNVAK

SMILES	inhibition
Cc1nc(-c2ccc(Cl)cc2)sc1C1(C)CC(c2ccc(Br)cc2)=NO1 (stereo unspecified)	-4.52%
CC(C)CNc1cccc2c1S(=O)(=O)N(Cc1cn(Cc3ccc(Cl)cc3)nn1)Cc1ccccc1O2	3.21%
Cc1ccc(Cn2cc(CN3[C@@H](C)COc4cc(Br)ccc4S3(=O)=O)nn2)cc1	-0.41%
COc1ccc2[nH]cc(CCN3C(=O)c4ccc(C(=O)O)cc4C3=O)c2c1	11.4%
COc1ccc(CCNc2ncnc3nc[nH]c23)cc1OC	32.2% (active)
COc1cc(/C=C/C(=O)n2cnc3ccccc32)cc(OC)c1OC	-3.74%
CCC(NC(=O)C1C2C=CC3(CN(Cc4ccccc4)C(=O)C13)O2)c1ccccc1 (stereo unspecified)	0.07%
CCC[C@H]1C(=O)CC[C@@]23CCCN2C(=O)CCC[C@@H]13	-0.79%
CCOC(=O)[C@]12CCCCC/C=C\1N(Cc1ccc(OC)cc1)C(=O)[C@H]2CC(=O)NCc1ccc(C)o1	4.67%
COC(=O)[C@@]12CCCCC3=C1N(CCC3)C(=O)[C@H]2CC(=O)NCc1cccc2ccccc12	3.42%
O=C(Nc1ccccc1)N1CCN(Cc2nc3ccccc3c(=O)[nH]2)CC1	12.6%
CCC(=O)Nc1ccc(C(=O)CSc2nnc(CNc3ccc(Cl)cc3)o2)cc1OC	-0.55%
COc1ccc2c(C(C)c3ccc(N)cc3)cn(C)c2c1 (stereo unspecified)	15.5%
CCOC(=O)C1Sc2[nH]c(=O)sc2C(c2ccc(Cl)cc2)C1C(=O)OCC (stereo unspecified)	24.7% (active)
FC(F)(F)c1cccc(Cn2ccc3ccc(-c4ccc5ccn(Cc6ccccc6)c5c4)cc32)c1	-4.98%
CCOC(=O)[C@@]12CCC3=C1N(CCC3)C(=O)[C@H](CC(=O)N1CCN(C(=O)c3ccco3)CC1)C2	8.17%
Cc1cc(C(=O)NN=C/C=C/c2ccco2)n[nH]1	3.3%
CNC(=S)N/N=C/c1cn(Cc2ccc(C)cc2)c2ccccc12	18.3% (active)
COC(=O)C1=C(NC(=O)C(C)(C)C)CCS1	17.4% (active)
CC(c1ccc(N)cc1)c1cn(C)c2ccccc12 (stereo unspecified)	10.7%
COC(=O)[C@]12C[C@H](CC(=O)NCc3cccs3)C(=O)N(CCc3ccc(OC)c(OC)c3)C1=C[C@H](C(C)C)O[C@@H]2C1CC1	9.66%

SMILES	inhibition
CC1CC(C)CN(C(=O)CSc2nnc(CSc3ncccn3)n2C)C1 (stereo unspecified)	-4.27%
CCOC(=O)C1CSCCS(=O)(=O)N1Cc1ccc(Cl)cc1 (stereo unspecified)	-6.12%
CCCCC[C@H](C)N1C[C@@H](COCc2ccccc2)Oc2cc(N3CCC[C@@H]3CO)ccc2S1(=O)=O	2.79%
COc1ccc(N2CCN(CCNS(=O)(=O)c3ccc([N+](=O)[O-])cc3)CC2)cc1	1.89%
O=C(N/N=C/c1sc(N2CCCCC2)nc1-c1cccs1)c1cccnc1	19.6% (active)
CCOc1ccc(-c2nnc3ccc(SC)nn23)cc1	-1.24%
NS(=O)(=O)c1ccc(NC(=S)NNC(=O)c2cccs2)cc1	4.71%
Cc1nc2ccc(C(=O)N3CCN(C(=O)C(C)(C)C)CC3)cc2n1C1CCCC1	1.16%
CC(=O)Nc1ccc(/C=N/Nc2ccc(C(=O)c3c(C)cc4ccccn34)cc2[N+](=O)[O-])cc1	9.63%
Clc1ccc(-n2c(COc3ccccc3)nnc2SCc2nc3ccccc3[nH]2)cc1	-2.83%
Cc1cc(C(=O)NNC(=O)c2cccc(S(=O)(=O)N3CCOCC3)c2)c2ccccc2n1	0.67%
Cc1ccc2c(c1)C1CN(C)CCC1N2C(=O)c1ccccc1NS(=O)(=O)c1ccc(F)cc1C (stereo unspecified)	-4.94%
Cc1ccc(C2Nc3cccc4cccc(c34)N2)cc1	29.6% (active)
O=C(OCC#CCSc1nnc(-c2ccco2)o1)c1ccc(F)cc1	-3.86%
COc1ccccc1/C=C/C=N/NC(=O)CN1CCN(Cc2ccccc2)CC1	17.3% (active)
COC(=O)[C@]12C[C@H](CC(=O)NCc3cccc4ccccc34)C(=O)N(CCc3ccc(OC)c(OC)c3)C1=C[C@H](C1CCCC1)O[C@@H]2C	-2.97%
CC(=O)Nc1cccc([N+](=O)[O-])c1	19.3% (active)
O=C(NCc1cccs1)c1ccc2c(c1)ncn2C1CCCC1	6.82%
COc1cccc(/C=C2\CC3(OC(C)=O)CCCN2C3)c1 (stereo unspecified)	5.6%
COc1ccc(/C=C2\CC3(OC(C)=O)CCCN2C3)cc1 (stereo unspecified)	5.11%
